{"source": "PubChem BioAssay (NCATS)", "note": "Several values for one entry are separate records, joined by “and”; a condition that tells them apart may be missing. Equal values may be shown once. Results filed as inconclusive are left out. A number with no mark means an inactive call. Activity calls are given as the source filed them. Calls follow the shape of the dose curve; as a rule, active = well fitted activation curve with a large enough effect; inconclusive = small, poorly fitted or top-dose-only effect; inactive = no such curve, though single readings can be large or run the other way. Potency is read from the fitted curve at half-maximal effect."}
{"target": "Cellular tumor antigen p53 (Homo sapiens) (UniProt P04637)", "sequence (P04637 whole entry, looked up)": "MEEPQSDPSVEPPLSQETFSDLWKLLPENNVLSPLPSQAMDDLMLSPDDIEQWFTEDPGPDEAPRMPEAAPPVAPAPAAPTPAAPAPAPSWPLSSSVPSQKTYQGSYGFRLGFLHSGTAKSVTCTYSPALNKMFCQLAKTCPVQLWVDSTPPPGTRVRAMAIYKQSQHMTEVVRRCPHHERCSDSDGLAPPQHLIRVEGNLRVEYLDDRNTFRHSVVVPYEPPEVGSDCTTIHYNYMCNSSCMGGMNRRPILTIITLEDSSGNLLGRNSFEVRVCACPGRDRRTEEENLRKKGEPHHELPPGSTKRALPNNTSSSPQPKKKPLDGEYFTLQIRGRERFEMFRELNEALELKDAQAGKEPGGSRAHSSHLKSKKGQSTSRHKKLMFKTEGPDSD", "experiment": "Primary qHTS for small molecule compounds that upregulate eGFP-tagged delta133p53alpha (in N-terminal) cells. (AID 2060322); also: nearly all actives have a fitted effect of over 75% in size;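 as to activation: cells pre-induced with doxycycline then dosed without doxycycline; series mostly up to about 56 µM; 0% = DMSO vehicle and 100% = reference activator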", "details": "NCI-H358 eGFP-delta133p53alpha fluorescence, 24 h; activation: active compounds read high", "procedure,_shortened": "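NCI-H358 cells pre-induced 24 h with 10 ng/ml doxycycline for eGFP-delta133p53alpha, plated dox-free and exposed 24 h at 37C to titrated compounds. Fixed, Hoechst-stained; gated GFP peak intensity by laser scanning cytometry, normalized to DMSO (0%) and 57.5 uM 5-azacytidine (100%).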"}
{"smiles": "Nc1ccc(S(=O)(=O)Nc2ccc(Cl)nn2)cc1", "activation": "2.51%"}
{"smiles": "CCCCOC(=O)c1ccc(N)cc1", "activation": "19.8%"}
{"smiles": "CCCCCCCCCCOc1cc2c(=O)c(C(=O)OCC)c[nH]c2cc1OCC", "activation": "-12.6%"}
{"smiles": "CN(C)CC[C@H](c1ccc(Cl)cc1)c1ccccn1", "activation": "26.7%"}
{"smiles": "O=C(O)C[C@H](O)C[C@H](O)C=Cc1c(C2CC2)nc2ccccc2c1-c1ccc(F)cc1", "activation": "-5.06%"}
{"smiles": "O=C(O)CCCC[P+](c1ccccc1)(c1ccccc1)c1ccccc1", "activation": "20.9%"}
{"smiles": "CC[C@]12CCCN3CCc4c(n(c5ccccc45)[C@@](O)(C(=O)OC)C1)[C@@H]32", "activation": "5.02%"}
{"smiles": "O=C1c2ccccc2C(=O)C1c1ccccc1", "activation": "-12.6%"}
{"smiles": "Cc1cc(NS(=O)(=O)c2ccc(N)cc2)nc(C)n1", "activation": "-13.4%"}
{"smiles": "N#CC(=Cc1ccc(O)c(O)c1)C(=O)NCc1ccccc1", "Potency": "34.3 µM (active)"}
{"smiles": "COC(=O)c1cc(Cl)ccc1NS(=O)(=O)C(F)(F)F", "activation": "8.47%"}
{"smiles": "COc1c(C)c2c(c(O)c1CC=C(C)CCC(=O)O)C(=O)OC2", "activation": "-14.1%"}
{"smiles": "O=S(=O)(O)c1cc(I)c(O)c2ncccc12", "activation": "11.7%"}
{"smiles": "Nc1ccc(C(=O)O)c(O)c1", "activation": "20.9%"}
{"smiles": "CCCCN(CCCC)CC(O)c1cc(Cl)cc2c1-c1ccc(Cl)cc1C2=Cc1ccc(Cl)cc1", "note": "(stereo not drawn)", "activation": "12%"}
{"smiles": "OC1(c2ccccc2)CCNCC1", "activation": "0.565%"}
{"smiles": "CC(C)(C)C(=O)NCCCC(=O)O", "activation": "-17.6%"}
{"smiles": "CN1CCCC(n2nc(Cc3ccc(Cl)cc3)c3ccccc3c2=O)CC1", "note": "(stereo not drawn)", "activation": "10.9% and 17.6%"}
